# Test system: LOC_OS01G60330-cb001
# Test: thermal shift delta Tm vs DMSO control; higher = stronger stabilization (binding)
# Settings: 12.5 µM; protein concentration 2 µM
# Summary of the method: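 Rice kinase domain constructs were expressed in E. coli, purified, and tested by differential scanning fluorimetry with compound added in DMSO. Each well of a 96-well plate held 19.5 μl of 2 μM kinase in 100 mM potassium phosphate pH 7.5, 150 mM NaCl, 10% glycerol and 5 × SYPRO Orange, and fluorescence was read from 25°C to 95°C at 0.05°C/s. The melting temperature shift is the mean of triplicates, taken against protein with DMSO alone after Boltzmann fitting.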
row,Compound,thermal shift delta Tm [°C]
1,COCCNCc1ccc(-c2cc3nccc(Oc4ccc(NC(=O)C5(C(=O)Nc6ccc(F)cc6)CC5)cc4F)c3s2)nc1 [Sitravatinib (MGCD516)],1.12
2,COCC(=O)NC/C=C/c1ccc2ncnc(Nc3ccc(Oc4ccc(C)nc4)c(C)c3)c2c1,0.77
3,O=C(NOC[C@H](O)CO)c1ccc(F)c(F)c1Nc1ccc(I)cc1F,1.22
4,Cc1cc(Nc2cc(N3CCN(C)CC3)nc(/C=C/c3ccccc3)n2)n[nH]1,9.2
5,Nc1nc(N)c2nc(-c3cccc(O)c3)c(-c3cccc(O)c3)nc2n1,3.89
6,Cc1nc(Nc2ncc(C(=O)Nc3c(C)cccc3Cl)s2)cc(N2CCN(CCO)CC2)n1 [Dasatinib],0.68
7,O=C(c1ccc(Nc2nccc(-c3cc4ccccc4s3)n2)cc1)N1CCC(N2CCCC2)CC1 [IKK-16 (IKK Inhibitor VII)],12.6
8,CC(C)CC(=O)Nc1n[nH]c2c1CN(C(=O)C1CCN(C)CC1)C2(C)C,1.35
9,COc1cc2c(Oc3ccc(NC(=O)C4(C(=O)Nc5ccc(F)cc5)CC4)cc3F)ccnc2cc1OCCCN1CCOCC1,1.45
10,OCCn1cc(-c2cnc3nnn(Cc4ccc5ncccc5c4)c3n2)cn1,0.74
11,CC(C)(C)c1nc(-c2ccc(NC(=O)Nc3cccc(C(F)(F)F)c3)c3ccccc23)c2c(N)nccn12 [kira6],1.17
12,COc1ccc(-c2ccc3ncc4c(c3c2)n(-c2ccc(N3CCNCC3)c(C(F)(F)F)c2)c(=O)n4C)cn1,0.66
13,FC(F)(F)c1ccc(CNc2ccc(Cc3c[nH]c4ncc(Cl)cc34)cn2)cn1 [Pexidartinib (PLX3397)],3.92
